IMPase Li cell – qHTS Assay for Identifying the Cell-Membrane Permeable IMPase Inhibitors: Potentiation with Lithium. CHO-M1 cells, IP1 TR-FRET (IP-One), carbachol + lithium. Potency, µM (highest dose often 59.4 µM), hits mostly inhibitors. actives 0.35% (n = 210,000). AID 1457, 2008;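 also: IP1 builds up when IMPase is blocked and the TR-FRET signal falls; nearly all actives have a fitted effect of over 50% in size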
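IP1 accumulation measured by competitive TR-FRET in lysed CHO-M1 cells after 30 min compound exposure at 37C, with a small lithium addition to potentiate weak responses. Hill-equation AC50 from ratio and donor-channel data.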
JMJD2E inh – qHTS Assay for Inhibitors of Human Jumonji Domain Containing 2E (JMJD2E); Lysine-specific demethylase 4E (Homo sapiens), B2RXH2; JMJD2E catalytic domain, FDH-coupled NADH fluorescence (FDH is formaldehyde dehydrogenase); Potency, µM (series often up to 57.1 µM), hits mostly inhibitors; actives 1.6% (n = 230,000); AID 2147, 2009; active = well fitted inhibition curve with a large enough effect, not every such curve was filed as active; inconclusive = small, poorly fitted or top-dose-only effect, or another doubt; inactive = no such curve, though single readings can be large or run the other way; also: nearly all actives have a fitted effect of over 50% in size
Sfp PPTase inh – qHTS Assay for Inhibitors of Bacillus subtilis Sfp phosphopantetheinyl transferase (PPTase); 4'-phosphopantetheinyl transferase ffp (Bacillus subtilis), Q9F4F7; Biochemical Sfp PPTase activity, qHTS; Potency, µM, actives largely listed as inhibitors; actives 3.5% (n = 310,000); AID 1490, 2009;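 also: the enzyme is Sfp with the accession as filed and its product quenches rhodamine fluorescence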
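Reaction rates are the 30-min fluorescence difference (ex 525, em 598 nm) in wells containing 15 nM Sfp, 5 uM rhodamine-CoA and 12.5 uM BHQ-2-YbbR at pH 7.6 with 10 mM MgCl2.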
KAT2A inh – qHTS Assay for Inhibitors of GCN5L2 | actives 0.21% (n = 390,000) | GCN5L2 HAT assay, ThioGlo1 CoA-SH fluorescence | Potency, µM (top dose mostly 58.9 µM), usual class: inhibitors | Histone acetyltransferase KAT2A (Homo sapiens), Q92830
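Free CoA generated was detected with ThioGlo1 (50uM) fluorescence at Ex340nm/Em540nm, read immediately and after 20 min at room temperature. Enzyme, 20 nM in HEPES pH 7.5 buffer, saw compounds 15 min before adding 75uM H3(1-25) peptide and 70uM acetyl-CoA.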
NPSR antag – qHTS Assay for Antagonists of the Neuropeptide S Receptor: cAMP Signal Transduction | CHO-NPSR cells, cAMP TR-FRET, antagonist mode | Potency, µM (doses to about 38.3 µM), hits mostly inhibitors | actives 1% (n = 220,000) | AID 1461, 2008; also: nearly all actives have a fitted effect of over 50% in size
Target sequence (Q6W5P4 whole entry, looked up): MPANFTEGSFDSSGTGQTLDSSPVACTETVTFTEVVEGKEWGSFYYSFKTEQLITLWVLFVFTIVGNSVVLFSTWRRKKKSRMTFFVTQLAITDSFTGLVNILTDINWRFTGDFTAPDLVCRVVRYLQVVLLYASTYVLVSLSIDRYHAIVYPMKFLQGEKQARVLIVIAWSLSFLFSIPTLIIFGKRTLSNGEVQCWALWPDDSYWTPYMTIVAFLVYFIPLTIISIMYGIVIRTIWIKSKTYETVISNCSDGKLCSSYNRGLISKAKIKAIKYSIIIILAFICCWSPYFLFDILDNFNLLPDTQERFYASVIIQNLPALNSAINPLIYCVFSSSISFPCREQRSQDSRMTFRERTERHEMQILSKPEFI
Epigenetic reg – Quantitative High-Throughput Screen for Regulators of Epigenetic Control; actives 0.2% (n = 280,000); Potency, µM (top dose mostly 53.9 µM), hits mostly activators; murine LDR cells, GFP reporter derepression, 30 h; also: nearly all actives have a fitted effect of over 60% in size
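Murine LDR cells bearing a silenced CMV-driven GFP reporter were exposed to compound for 30 h at 37 C. After PBS washes, GFP-positive cells (20-120 um objects) counted by laser-scanning microplate cytometry.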
Numbers stand for hits; i = inactive; ? = inconclusive; nt = no result given; [ ] = remark or other dose. An excerpt weighted towards active compounds, which were near 3.6% of everything screened. Unless noted, calls follow the shape of the dose curve; as a rule, active = well fitted curve in the direction sought with a large enough effect; inconclusive = small, poorly fitted or top-dose-only effect, or another doubt; inactive = no such curve, though single readings can be large; an effect the other way counts as inactive or inconclusive.

SMILES | IMPase Li cell | JMJD2E inh | Sfp PPTase inh | KAT2A inh | NPSR antag | Epigenetic reg
O=C(NCCCN1CCOCC1)c1ccc(Cc2nc3ccccc3[nH]2)cc1 | nt | nt | nt | nt | nt | i
CN(C)c1cc(NC(=O)CNC(C)(C)C)c2ccccc2n1 | nt | ? | 79.4µM | ? | i | i
Cc1ccc(Nc2cc(C)c3c(O)cccc3n2)cc1C | nt | ? | 50.1µM | i | i | i
Cc1cnc(CNc2ncncc2-c2ccccc2C(F)(F)F)cn1 | i | ? | 71µM | i | nt | i
CC(=O)c1ccc(NC(=S)N2C(C)CCCC2C)cc1 (centres undefined) | nt | i | 44.7µM | i | i | i
CCCCCCCCCCCC(=O)OCC(O)C1OCC(O)C1O (centres undefined) | nt | nt | i | ? | nt | nt
C/C=C(\C)CN1CCN(c2ccccc2)CC1 | i | i | i | 32µM | i | i
COc1ccc(-c2ccc(C(c3c(C)[nH][nH]c3=O)c3c(C)[nH][nH]c3=O)o2)c([N+](=O)[O-])c1 | i | i | 20µM | i | i | i
O=C(CSCc1ccco1)Nc1cc(C(F)(F)F)ccc1N1CCOCC1 | i | i | 56.2µM | i | ? | i
COc1cc(C2OCC3C(c4ccc(OC5OC(CO)C(O)C(O)C5O)c(OC)c4)OCC23)ccc1O (centres undefined) | i | 28µM | i | i | i | i
Cc1cccc(C)c1NC(=O)CSc1nc(C)c(CC(=O)c2ccc(Br)cc2)c(C)c1C#N | ? | i | i | i | ? | i
CCC(=O)NC(c1ccccc1OC)c1ccc2cccnc2c1O (centres undefined) | i | 25µM | i | i | i | 3.5µM
CCn1cc(/C=C(\NC(=O)c2ccccc2Cl)C(=O)N2CCN(C)CC2)c2ccccc21 | nt | nt | i | 3.2µM | nt | nt
O=C(N/N=C/C=C/c1ccco1)c1cccnc1 | i | ? | 35µM | i | i | i
O=[N+]([O-])c1ccc(O)c(-c2ccnc3cc(-c4ccccc4)nn23)c1 | nt | nt | nt | i | nt | i
O=P1(O)Oc2c(c(-c3ccccc3)cc3ccc4ccccc4c23)-c2c(-c3ccccc3)cc3ccc4ccccc4c3c2O1 | i | ? | i | nt | nt | i
COc1ccc(OC2C(O)COC2/C=C/C#Cc2ccc(F)cc2F)cc1 (centres undefined) | nt | nt | i | nt | nt | i[10.1 µM]
O=C(/C=C/c1ccco1)NCCCN1CCOCC1 | i | i | i | i | i | i
Cc1onc(-c2ccccc2)c1C(=O)NC(=S)Nc1sc2c(c1C#N)CCCC2 | i | i | 45µM | i | i | i
Cc1nnn(-c2nonc2N)c1C(=O)N/N=C/c1ccccc1O | i | 13µM | i | i | i | i
COc1cccc(COCCN2CCN(S(=O)(=O)c3ccccc3)CCC2=O)c1 | nt | nt | i | nt | nt | nt
COc1cc(OC)cc(-c2nc3nc(C)c(CCC(=O)Nc4cc(C)cc(C)c4)c(C)n3n2)c1 | nt | nt | nt | i | nt | i
COC(=O)c1c(NC(=S)Nc2ccc(F)cc2[N+](=O)[O-])sc2c1CCCCC2 | nt | i | 14.1µM | i | i | ?
CC(C)(C)OC(=O)NS(=O)(=O)Nc1ccccc1Br | nt | nt | i | nt | nt | nt

Screening data: PubChem, National Center for Advancing Translational Sciences (NCATS)
